Reference: the supplement of paper PMC3334620
Whole data set: some 33,000 sequences, median “E-score (-0.5 to 0.5)” near -0.032, cut for the highest 2% near 0.36. Only a selection was taken, and the highest values are over-represented in it overall.

What follows are sequences tested against T1, Sko1 (UniProt Q02100) (assay: PBM E-score (8-mer binding enrichment) (E-score (-0.5 to 0.5)); higher = stronger / more preferred TF binding). Conditions: protein concentration: 200 nM; construct: GST-full length.
T1 sequence: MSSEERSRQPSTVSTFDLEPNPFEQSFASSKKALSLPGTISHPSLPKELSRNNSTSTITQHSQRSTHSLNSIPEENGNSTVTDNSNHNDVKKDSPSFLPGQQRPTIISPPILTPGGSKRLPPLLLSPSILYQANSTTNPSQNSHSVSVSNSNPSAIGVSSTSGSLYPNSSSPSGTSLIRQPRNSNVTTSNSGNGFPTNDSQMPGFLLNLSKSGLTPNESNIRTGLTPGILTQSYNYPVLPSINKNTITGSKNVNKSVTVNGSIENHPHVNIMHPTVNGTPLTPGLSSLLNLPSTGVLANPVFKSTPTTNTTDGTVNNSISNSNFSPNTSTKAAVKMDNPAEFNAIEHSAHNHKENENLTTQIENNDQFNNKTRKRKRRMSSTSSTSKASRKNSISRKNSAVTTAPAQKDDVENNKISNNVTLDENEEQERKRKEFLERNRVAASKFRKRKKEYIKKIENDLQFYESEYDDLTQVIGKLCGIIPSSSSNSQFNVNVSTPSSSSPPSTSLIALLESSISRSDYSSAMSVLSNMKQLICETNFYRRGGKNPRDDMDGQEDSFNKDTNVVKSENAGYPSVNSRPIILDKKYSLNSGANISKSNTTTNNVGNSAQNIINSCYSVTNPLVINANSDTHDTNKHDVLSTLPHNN
How it was run: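 PURExpress in vitro transcription/translation supplied GST-tagged yeast transcription factors, either full-length or DNA-binding domain. Applied at about 100-200 nM to universal all-10-mer Agilent arrays double-stranded by primer extension, the bound protein was detected with fluorescent anti-GST. E-scores, modified Wilcoxon-Mann-Whitney statistics, were given by the Universal PBM Analysis Suite to ungapped eight-base words pooled with their reverse complements after masliner normalisation.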

Row | Sequence | PBM E-score
1 | ACGCCAAG | -0.0349
2 | CGTCACAA | 0.388
3 | AACGTAGC | 0.349
4 | ATTGCGTA | 0.472
5 | CGTATATA | 0.418
6 | GGTATACA | 0.0243
7 | CGACGTTA | 0.337
8 | CGCTTAAA | 0.0298
9 | ATGGTGGC | -0.29
10 | CGCGTACG | 0.401
11 | AAATGATG | 0.373
12 | CGCTCTCA | -0.0854
13 | CGTGGTAC | 0.213
14 | ACACGTCT | 0.292
15 | ACGCAAGC | 0.327
16 | AGGTTGAC | -0.0293
17 | AGCGTAAC | 0.266
18 | AATCTGCC | -0.0515
19 | GGTCACGA | -0.0631
20 | GCACCCGC | -0.0958
21 | TGAGTACA | -0.0184
22 | AGCACGTA | 0.406
23 | ATTGGCAA | 0.134
24 | AGCTCAAC | -0.147
25 | AGTGACGG | 0.146

Row | Sequence | PBM E-score
26 | CTGGATGC | -0.36
27 | ACACGTAA | 0.472
28 | CGGGATAA | 0.0877
29 | ATAATTTA | 0.222
30 | TACGAATA | 0.383
31 | AAGACGCC | -0.165
32 | AGTTAGCG | 0.113
33 | AGACTCAT | 0.183
34 | CTAATGGA | -0.158
35 | TACACGGA | 0.142
36 | ACTGCACA | -0.0526
37 | ACGTAGCC | 0.388
38 | CACGTCGG | 0.183
39 | CACAGTGC | -0.182
40 | ACATTCTA | 0.293
41 | AGTAAGGC | -0.0198
42 | CACGTACA | 0.389
43 | CGAATACC | -0.0967
44 | CAGACCAC | -0.0177
45 | ACAGGAGT | -0.0316
46 | ACGACGCA | 0.334
47 | AGCGTACA | 0.0563
48 | AAATTACG | 0.439
49 | CTACGAAC | 0.0886
50 | ACGTAGAG | 0.387

Row | Sequence | PBM E-score
51 | ACATGACA | 0.217
52 | CGTACGTC | 0.45
53 | AGTGCGTG | 0.152
54 | ACTAGATC | -0.0827
55 | AATGAGTA | 0.178
56 | CCGTCGTA | 0.11
57 | GGATGCAC | -0.16
58 | TCACGTCA | 0.484
59 | GACGTTTA | 0.386
60 | CAGCTCAG | -0.0505
61 | AGTCCGTA | -0.218
62 | GCGTCACC | 0.341
63 | ATACGTAA | 0.491
64 | CATACGCG | 0.246
65 | CAAGGCAA | -0.136
66 | CCAACGTC | 0.236
67 | CGACGTAA | 0.472
68 | CTTCGTAA | 0.287
69 | CGTAACAA | 0.344
70 | AGACAGCC | -0.219
71 | CGTAATCC | 0.405
72 | AAATACGT | 0.463
73 | CGGTTCTC | -0.0999
74 | TTACGGAA | 0.246
75 | ACATCTCT | 0.0591

Row | Sequence | PBM E-score
76 | AATCAAAC | 0.229
77 | CCGTCGTC | -0.0549
78 | GCTAAGCC | -0.23
79 | CACGCACC | 0.115
80 | ACGTGTGG | 0.395
81 | AGAACGGG | -0.124
82 | CCGTAGTC | -0.266
83 | GGCGTAGA | 0.118
84 | ACGCAAGG | 0.316
85 | ACAACGTG | 0.218
86 | GTCGGTGA | 0.049
87 | CTGACCTC | -0.296
88 | ACGCAACA | 0.388
89 | AATCTCAC | -0.0325
90 | AACGTTTC | 0.199
91 | TCACGCAA | 0.384
92 | TCGTCAAA | 0.281
93 | GAGTATAC | 0.192
94 | CCGTACCG | -0.208
95 | CCTATTTC | 0.0978
96 | ATATTACC | 0.251
97 | AGTCGTTA | 0.0683
98 | CGATCGCG | 0.0985
99 | ACGTGCGC | 0.381
100 | CACGCCGG | -0.211

Row | Sequence | PBM E-score
101 | ATGCGTAA | 0.437
102 | AATCGTCA | 0.423
103 | ATACATCG | 0.196
104 | ACGTGAAG | 0.326
105 | CCCATCGC | -0.232
106 | CAAATATC | 0.109
107 | GACATCAC | 0.382
108 | CCTCACGC | 0.0875
109 | GGTACGTA | 0.454
110 | CGTCATCC | 0.475
111 | ACTACGAC | 0.181
112 | ATTGGAGA | 0.0978
113 | ATGCGTCA | 0.467
114 | CGTTTTAC | 0.209
115 | ATAAGGAG | -0.159
116 | AGTACGAA | 0.312
117 | CCGTGTGC | -0.179
118 | ATAATCTA | 0.189
119 | CGTACGGC | 0.251
120 | ATGGCTCC | -0.249
121 | AACTAATT | 0.182
122 | GGACGTAC | 0.275
123 | ATGATGTA | 0.459
124 | CAGCCCTC | -0.334
125 | ACGCCACA | 0.234

Row | Sequence | PBM E-score
126 | AGGTGTAT | 0.075
127 | ACGTCAGA | 0.479
128 | ACGTGATA | 0.409
129 | CTACATAA | 0.194
130 | ACGTAAAA | 0.463
131 | GTGGTTAA | 0.205
132 | CAATAGCA | -0.132
133 | AAACGGGC | -0.131
134 | CTCACGAA | 0.138
135 | ATTGCGTC | 0.414
136 | AAACAAGG | -0.131
137 | CGAAGAAG | 0.0371
138 | AGGTGACC | -0.0978
139 | ACGTCCTC | 0.206
140 | CCACGCAG | 0.057
141 | GGTTTGAC | 0.0235
142 | CTACGAAG | -0.0419
143 | CCCACGTC | 0.402
144 | ATTGACGC | 0.319
145 | AACTCTCA | 0.0877
146 | ATTACGAG | 0.36
147 | GCGTAAGA | 0.378
148 | AAACGTCC | 0.13
149 | ATGCGCCA | -0.00554
150 | CGTATGTA | 0.367

Row | Sequence | PBM E-score
151 | CATTCGTA | 0.317
152 | AATTTCAG | 0.0849
153 | CTTCGCGC | 0.217
154 | AATGTCGG | 0.0603
155 | GGTCCCAC | -0.0859
156 | CTTAATGC | 0.0192
157 | CATCGTCA | 0.395
158 | ATCATGAC | 0.407
159 | ATTTTGGC | 0.11
160 | CCATGGAG | -0.266
161 | AGCCAGCT | -0.097
162 | CCCGTCAG | -0.214
163 | CACCACCG | -0.248
164 | AACAGGGT | -0.192
165 | AAGAAAAG | -0.011
166 | GCGTAGCC | 0.00349
167 | ACGTGTCA | 0.378
168 | CCGCTGAG | -0.29
169 | CCGTATAG | -0.115
170 | AATACGCT | 0.186
171 | CACCTTCG | -0.136
172 | ATTACGCG | 0.431
